We go through twelve molecules from PubChem BioAssay (NCI).

This is part of a sample that, as a whole, favours compounds with a hit. Of some 83,000 tested, about 20% had one in any assay.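 How to read the values: 0–100, growth inhibition (40 = 60% inhibited); 0, no net growth; -100 to 0, cell death (-40 = 40% of starting cells died; -100 = all dead).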 The source made the active and inactive calls. How the source made its calls: active means growth percent below 10; inactive means the rest.

The subject of one experiment is A549/ATCC NSCLC. The experiment is described as follows: NCI-60 one-dose screen, 48 h (100 = growth as untreated, 0 = no growth, -100 = all killed). Conditions: 10 µM.
With `Cc1cc(N(CCCNc2ccnc3cc(Cl)ccc23)Cc2cccs2)nc(Cl)n1`, the growth was 51.9% (inactive).

In the case of `CC12O[C@H](C[C@@H](OC(=O)c3ccccc3)[C@H]1O)n1c3ccccc3c3c4c(c5c6ccccc6n2c5c31)C(=O)NC4=O`, the growth is 50.9% (inactive).

`NC1=NC(=O)C(c2ccccc2)(c2ccccc2)S1`: the growth was 104% (inactive).

Regarding `N=C(N)c1ccc(-c2ccc(-c3cccs3)s2)cc1`, the growth was -44.8% (active).

Turning to `CCCCCCCCCCCCCC[n+]1ccc(C(N)=O)cc1`, the growth was 33.6% (inactive).

A further experiment deals with 786-0 renal. The description is as above. To be noted: 10 µM.
Regarding `COc1cc2nc(Nc3cccc(NC(C)=O)c3)nc(N)c2cc1OC`, the growth was 94.7% (inactive).

With `COc1ccc(-c2nc3sc(C4CC4)nn3c2/C=C2/C(=O)Nc3ccc(OC)cc32)cc1`, the growth was 86% (inactive).

As to `Cc1cc(N(CCCNc2ccnc3cc(Cl)ccc23)Cc2cccs2)nc(Cl)n1`, the growth was 48.2% (inactive).

Turning to `O=C1OCC2=C1C(c1cccc(Br)c1)c1cc3c(cc1N2CCO)CCC3` (centres undefined), the growth is 19.1% (inactive).

Turning to `COc1ccc(/C=C2/CN(C(=O)c3ccc(C)cc3)C/C(=C\c3ccc(OC)cc3)C2=O)cc1`, the growth is 99.9% (inactive).

`Cc1ccc(C(=O)Nc2cccc(F)c2)cc1NC(=O)C1(c2ncnc3[nH]ccc23)CC1`: the growth is 110% (inactive).

For `Clc1ccccc1N=Cc1ccc2c(c1)OCO2`, the growth is 104% (inactive).

On to `CC12O[C@H](C[C@@H](OC(=O)c3ccccc3)[C@H]1O)n1c3ccccc3c3c4c(c5c6ccccc6n2c5c31)C(=O)NC4=O`, for which the growth was 78.7% (inactive).

Consider `CCN(CC)CCNc1ccc(CO)c2oc3cc(Cl)ccc3c(=O)c12`, for which the growth is 76% (inactive).
